Assay in all cases: NCI-60 one-dose screen, 48 h (100 = growth as untreated, 0 = no growth, -100 = all killed)
Conditions in all cases: 10 µM unless noted

For assay [1], the system named is NCI-H23 lung.
In assay [2] the test system is NCI-H226 lung.
The subject of assay [3] is NCI-H322M lung.
For assay [4], the system named is HOP-62 NSCLC.
Assay [5] relates to NCI-H460 lung.
In assay [6] the test system is HOP-92 NSCLC.
In assay [7] the test system is NCI-H522 lung.
Assay [8] concerns A549/ATCC NSCLC.
Assay [9] relates to 786-0 renal.
Assay [10] has as its system COLO 205 colon.
Assay [11] concerns DU-145 prostate.
Assay [12] deals with K-562 leukemia.
Assay [13] relates to MALME-3M melanoma.
The subject of assay [14] is MDA-MB-231 breast.
Assay [15] deals with SF-268 CNS.
The subject of assay [16] is SF-295 CNS.
Assay [17] relates to SF-539 CNS.
For assay [18], the system named is UACC-257 melanoma.
Assay [19] has as its system M14 melanoma.

Each structure is given as a SMILES string. Compounds without any hit were thinned out: in the full panel of roughly 83,000, 20% have a hit.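 Compound tested at a single concentration for 48 hours in 96-well plates; a percent growth value below 10 was scored as active.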 Unmarked numbers belong to inactive results. Active and inactive are the calls of the source.

With `N/C(=N\N=C\c1cc2ccccc2s1)N/N=C/c1cc2ccccc2s1`, the growth in [1] is 103%; in assay [2], 99.5%; in [3], 108%; in [4], 110%; in [5], 102%; in assay [6], 97%. The growth was 91.8% in assay [7]; 106% in [8]; 5.55% (active) in assay [9]; 112% in [10]; 115% in [11]; 97.5% in [12]. Further, the growth was 102% in [13]; 95.4% in assay [14]; 102% in [15]; 103% in assay [16]; 101% in assay [17]; 98.1% in assay [18]. Besides, the growth in [19] is -56.3% (active).
Consider `CS(=O)(=O)Nc1cc(-c2ccc3ncnc(Nc4ccc5[nH]ncc5c4)c3c2)cnc1Cl`, for which the growth in assay [1] is 86%; in assay [2], 75%; in assay [3], 74.1%; in [4], 55.2%; in assay [5], 94.1%; in assay [6], 0.913% (active). For the same compound, the growth in assay [7] was 60.6%; in assay [8] it was 91.8%; in assay [9] it was 79.6%; in assay [10] it was 81.7%; in assay [11] it was 82.4%; in [12], 90.1%. The growth in assay [13] was 60.9%; in [14], 79.5%; in [15], 53.8%; in assay [16] it was 88%; in assay [17], 67.7%; in assay [18], 35.4%. Also, the growth in [19] was 80.8%.
As for `O=C(Nc1ccc(Cl)cc1)Nc1ccc(Cl)c(Cl)c1`, the growth in [1] was -54.2% (active); in assay [2], 16.3%; in assay [3], 23.7%; in assay [4], 40.8%; in assay [5], -9.05% (active); in assay [6] it was 4.68% (active). The growth in assay [7] was 0.643% (active); in [8] it was 12.6%; in [9], 39.1%; in [10] it was -2.8% (active); in assay [11] it was 10.7%; in assay [12], 4.12% (active). Further, the growth in assay [13] is -1.33% (active); in assay [14], 37.6%; in [15] it was 36.1%; in assay [16], -50.7% (active); in [17], -19.2% (active); in [18], 43%. Further, the growth in assay [19] was 22.8%.
In the case of `CC(C)CN(C(=O)c1ccc(Cl)cc1)c1c(N)n(CC(C)C)c(=O)[nH]c1=O`, the growth is 95.8% in assay [1]; 98.7% in [2]; 103% in assay [3]; 90.6% in assay [4]; 88.4% in assay [5]; 80.6% in [6]. The growth in assay [7] was 98.8%; in assay [8] it was 98.8%; in assay [9] it was 91.4%; in assay [10], 122%; in [11], 112%; in assay [12], 103%. In addition, the growth in assay [13] is 102%; in assay [14], 96.1%; in [15] it was 92.3%; in assay [16] it was 84.7%; in assay [17] it was 43.7%; in assay [18], 103%. Besides, the growth in assay [19] was 109%.
For the compound `COc1ccc(C(=O)/C=C/c2c(OC)cc(OC)cc2OC)c(OC)c1`, the growth is 26.1% in assay [1]; 69.5% in [2]; 56.2% in assay [3]; 40.4% in [4]; 8.76% (active) in assay [5]; 31.5% in assay [6]. Also, the growth in [7] is -6.76% (active); in [8] it was 31.6%; in assay [9] it was 26.2%; in assay [10] it was 8.18% (active); in [11], 18.3%; in assay [12], 18.5%. Also, the growth was 3.17% (active) in assay [13]; 44.4% in assay [14]; 36.5% in assay [15]; 11.3% in [16]; 8.25% (active) in assay [17]; 28.9% in assay [18]. Also, in [19], the growth was 4.81% (active).
Take `COc1cc2nc(Cc3ccc(C)cc3)[nH]c(=O)c2cc1OC`: the growth in assay [1] was 105%; in assay [2], 95.9%; in assay [3], 236%; in assay [4], 104%; in [5], 107%; in assay [6] it was 69.1%. For the same compound, the growth is 92.8% in assay [7]; 49.3% in [8]; 103% in [9]; 123% in assay [10]; 100% in assay [11]; 94.3% in assay [12]. Also, the growth is 277% in assay [13]; 98.8% in assay [14]; 105% in assay [15]; 121% in assay [16]; 104% in assay [17]; 105% in assay [18]. Further, the growth in [19] was 113%.
With `COc1cc(-c2cc(=O)oc3cc(O)ccc23)c(OC)c2c1OCO2`, the growth in assay [1] was 83.5%; in [2], 86.4%; in [3] it was 89.4%; in assay [4], 92.7%; in [5] it was 88.9%; in assay [6] it was 79%. Moreover, the growth in assay [7] was 81.7%; in assay [8] it was 87%; in assay [9], 95.6%; in [10], 102%; in [11], 101%; in [12], 90.3%. Moreover, the growth in assay [13] was 88.7%; in assay [14], 93.7%; in [15], 92.4%; in [16] it was 92%; in assay [17], 92.1%; in assay [18] it was 101%. In addition, the growth in assay [19] was 96.5%.
Regarding `CN1C(=O)N(C)[C@H]2NC(NN)=N[C@H]21`, the growth in assay [1] was 103%; in assay [2], 93.3%; in assay [3], 91.2%; in assay [4], 98.8%; in assay [5] it was 103%; in assay [6] it was 90.3%. Further, the growth is 102% in assay [7]; 97.9% in assay [8]; 99.8% in assay [9]; 104% in assay [10]; 114% in assay [11]; 98.9% in [12]. The growth in [13] is 94.3%; in [14] it was 102%; in assay [15], 94%; in assay [16] it was 101%; in assay [17], 102%; in assay [18], 97.1%. In addition, the growth in assay [19] was 100%.
In the case of `Clc1ccc(N2N=C(c3cccc(Nc4ccncc4)c3)CC2c2ccccc2)cc1` (stereo not drawn), the growth in [1] was 92.6%; in assay [2] it was 94.5%; in assay [3], 92.7%; in assay [4], 92.2%; in assay [5], 98.9%; in [6], 67.7%. Also, the growth was 80.4% in assay [7]; 93.9% in [8]; 10.9% in assay [9]; 73.1% in assay [10]; 100% in assay [11]; 46% in assay [12]. Further, the growth in assay [13] was 93.5%; in assay [14], 93.2%; in assay [15] it was 78.1%; in assay [16], 102%; in [17], 86%; in assay [18] it was 101%. The growth in assay [19] is -55.4% (active).
For `O=C(Nc1ccc2ncnc(Nc3ccc(Oc4cccc(F)c4)c(Cl)c3)c2c1)c1ccc(CN2CCOCC2)cc1`, the growth in assay [1] is 20.1%; in assay [2] it was 52%; in [3], 60.7%; in assay [4], 17.9%; in [5] it was 38.8%; in [6] it was 53.9%. Further, the growth was 6.89% (active) in assay [7]; 33.6% in [8]; 42.2% in assay [9]; 40.1% in [10]; 39.6% in assay [11]; 8.98% (active) in [12]. In addition, the growth was 38.9% in assay [13]; 46.1% in assay [14]; 49% in assay [15]; 27.3% in assay [16]; 53.2% in assay [17]; 53.1% in assay [18]. For the same compound, the growth in [19] is 14.7%.
On to `COc1cccc(CCC(=O)c2cc3c(N)c(C(=O)Nc4cccc(Cl)c4C)sc3nc2C)c1`, for which the growth was 37.4% in assay [1]; 45.7% in [2]; 43.6% in [3]; 36.4% in assay [4]; 7.76% (active) in assay [5]; 48% in assay [6]. Besides, the growth is 12.1% in assay [7]; 27.3% in assay [8]; 25.9% in assay [9]; 7.16% (active) in assay [10]; 13.8% in [11]; 7.49% (active) in assay [12]. For the same compound, the growth in assay [13] was 41.3%; in assay [14] it was 16.9%; in assay [15] it was 37.3%; in assay [16], 2.95% (active); in assay [17], -41.6% (active); in assay [18], 65.1%. Also, in assay [19], the growth is 16.4%.
For `O=C1Nc2ccccc2/C1=C\c1cccc(/C=C2/C(=O)Nc3ccccc32)n1`, the growth is -15.9% (active) in [1]; 2.74% (active) in assay [2]; -70.8% (active) in assay [3]; -61.3% (active) in [4]; -60.9% (active) in [5]; -31.7% (active) in assay [6]. Also, the growth in assay [7] was 10%; in [8], 6.25% (active); in [9] it was -84.4% (active); in assay [10] it was -85.7% (active); in [11], -90.2% (active); in assay [12] it was -24.1% (active). The growth in assay [13] was -40.3% (active); in assay [14], -52.3% (active); in assay [15] it was -67.1% (active); in [16], -81% (active); in assay [17] it was -73.4% (active); in assay [18] it was -65.8% (active). Further, in [19], the growth was -69.2% (active).

Values taken from PubChem BioAssay (NCI).
